From PubChem BioAssay AID504727 (Broad Institute, 2011)
Several values for one entry are separate records, joined by “and”; a condition that tells them apart may be missing. Identical values can stand only once. Unmarked numbers belong to inactive results. Activity calls are given as the source filed them.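 The calls were made as follows: active = fitted half-maximal concentration AC50 at or below ten times the highest valid tested dose, with signal falling as DNA is displaced (actives reach about 34 µM in these data); inconclusive = flat fit at moderate signal loss, or poor fit quality; inactive = the rest, including signal rising instead of falling.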

Assay: acridine orange-DNA binding displacement – biochemical, fluorescence polarization, cherry-picked samples, set 2, artefact control for KSHV LANA DNA-binding inhibitor project, dose response (AID 504727)

Structure (SMILES)	AC50
CC(C)CN(C(=O)CSc1nncn1C)C1CCS(=O)(=O)C1 (configuration not stated)	inactive
CC(Oc1ccccc1)c1nnc(N)s1 (configuration not stated)	17.5 µM (active)
Oc1ccc(-c2nc3ccccn3c2NCc2ccco2)cc1	inactive
CN1CCN(CCCNC(=O)c2cc3c(-c4ccc(Cl)cc4)nn(C)c3s2)CC1	inactive
O=C(CN1CCN(C(=O)CNC(=O)c2ccc3c(c2)OCO3)CC1)Nc1ccc(F)cc1	inactive
CC(C)CCN1C(=O)c2cccc3c(N)ccc(c23)C1=O	7.39 µM (active)
COC(=O)C(NC(=O)C(C)NC(=O)OCc1ccccc1)C(C)C (configuration not stated)	> 35 µM
CC(C(=O)Nc1ccccc1)N1C(=O)c2ccccc2C1=O (configuration not stated)	inactive
COc1ccccc1C(=O)NCC(=O)OCC(=O)N(CC(C)C)c1c(N)n(Cc2ccccc2)c(=O)[nH]c1=O	inactive
O=c1[nH]c(=S)[nH]c2c1C(c1ccc(Br)cc1)c1c([nH]c(=S)[nH]c1=O)O2	inactive
NNc1nnc2c3cc(F)ccc3n(Cc3ccccc3)c2n1	inactive
CC(=O)c1ccc2c(c1)C1C=CCC1C(C(=O)O)N2 (configuration not stated)	inactive
CCN(CC)c1ccc2cc(S(=O)(=O)c3ccc(Cl)cc3)c(=O)oc2c1	6.87 µM (active)
COc1[nH]c(/N=C/c2ccccc2)c(C#N)c1C#N	inactive
CCN(CCCNC(=O)Cn1cc2c(n1)CCCC2)c1cccc(C)c1	inactive
Cn1nc(-c2ccccc2)c2nc3ccccc3nc21	35.8 µM (active)
O=C1c2c(O)ccc(O)c2C(=O)c2c(NCCNCCO)ccc(NCCNCCO)c21	1.34 µM (active) and 2.32 µM (active)
